A short description of experiment [1]: qHTS of pediatric cancer cell lines to identify multiple opportunities for drug repurposing: Primary screen for A673 cells (AID 1347092). For activity change, negative = cytotoxic: % is set by controls: 0 for no effect and ±100 for the full control effect. Note: nearly all actives have a fitted effect of over 45% in size. Note: potency is the fitted concentration of half-maximal effect. In outline: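 Titration-based qHTS on A673 cells: MIPE compounds spanned 11 points (0.78 nM to 46 µM final), NPC compounds 8 points (0.59 nM to 46 µM final). Viability after 48 h was measured by ATP luminescence.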
A short description of experiment [2]: qHTS of pediatric cancer cell lines to identify multiple opportunities for drug repurposing: Primary screen for SK-N-MC cells (AID 1347093).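 For activity change, negative = cytotoxic: series mostly up to about 46 µM; plate controls were DMSO neutral control for no effect and bortezomib for full effect.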 Note: potency is the fitted concentration of half-maximal effect. In short, it runs like this: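 Metabolically active cells were quantified by ATP-dependent luminescence (CellTiter-Glo, 15 min at room temperature) following 48 h treatment. Cells had been plated at 500-1,000 per well and settled for 5 h beforehand.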

A short description of experiment [3]: qHTS of pediatric cancer cell lines to identify multiple opportunities for drug repurposing: Primary screen for NB-EBc1 cells (AID 1347095).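 For activity change, negative = cytotoxic: plate controls were DMSO neutral control for no effect and bortezomib for full effect.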 Note: potency is the fitted concentration of half-maximal effect. In outline: (§1)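 ATP-based luminescence (CellTiter-Glo) quantifies viability after a 48-hour exposure. Compounds are dosed across 8 or 11 final concentrations; DMSO and 2.3 µM bortezomib serve as controls.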
A short description of experiment [4]: qHTS of pediatric cancer cell lines to identify multiple opportunities for drug repurposing: Primary screen for U-2 OS cells (AID 1347096).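 For activity change, negative = cytotoxic: plate controls were DMSO wells for no effect and bortezomib positive control wells for full effect.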 Note: nearly all actives have a fitted effect of over 50% in size. Note: potency is the fitted concentration of half-maximal effect. In short, it runs like this: (§2)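 Cells (500-1,000/well) in growth media were settled 5 h at 37 degrees C, then given compounds for 48 h. Viability was read as CellTiter-Glo luminescence. Primary runs used MIPE at 11 points (0.78 nM-46 µM) and NPC at 8 points (0.59 nM-46 µM); follow-ups used 11 points.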

Experiment [5] in a line: qHTS of pediatric cancer cell lines to identify multiple opportunities for drug repurposing: Primary screen for Saos-2 cells (AID 1347097). For activity change, negative = cytotoxic: % is set by controls: 0 for no effect and ±100 for the full control effect. Note: nearly all actives have a fitted effect of over 40% in size. Note: potency is the fitted concentration of half-maximal effect. In short, it runs like this:
as §1

Experiment [6] can be described thus: qHTS of pediatric cancer cell lines to identify multiple opportunities for drug repurposing: Primary screen for SK-N-SH cells (AID 1347098).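 For activity change, negative = cytotoxic: DMSO served as neutral control and bortezomib at 2.3 µM as positive control; % is set by controls: 0 for no effect and ±100 for the full control effect.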 Note: nearly all actives have a fitted effect of over 65% in size. Note: potency is the fitted concentration of half-maximal effect. In short, it runs like this:
(§3)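 Cells (500-1,000/well) rested 5 h, then received compounds for 48 h; metabolically active cells were measured by CellTiter-Glo luminescence. Final concentrations spanned up to 46 µM (MIPE, 11-point) or 0.59 nM-46 µM (NPC, 8-point) in primary screens, 11-point in follow-ups.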

Experiment [7] is described as follows: qHTS of pediatric cancer cell lines to identify multiple opportunities for drug repurposing: Primary screen for NB1643 cells (AID 1347099).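 Note: plate controls were DMSO neutral control for no effect and bortezomib positive control for full effect; nearly all actives have a fitted effect of over 50% in size.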 In short, it runs like this:
as §1

Experiment [8] can be described thus: qHTS of pediatric cancer cell lines to identify multiple opportunities for drug repurposing: Primary screen for LAN-5 cells (AID 1347100).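 For activity change, negative = cytotoxic: plate controls were DMSO neutral control for no effect and bortezomib positive control for full effect.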 Note: potency is the fitted concentration of half-maximal effect. In short, it runs like this:
as §2

Experiment [9] is described as follows: qHTS of pediatric cancer cell lines to identify multiple opportunities for drug repurposing: Primary screen for BT-12 cells (AID 1347101).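 For activity change, negative = cytotoxic: plate controls were DMSO for no effect and bortezomib positive control for full effect.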 Note: nearly all actives have a fitted effect of over 25% in size. Note: potency is the fitted concentration of half-maximal effect. In outline: as §3
A short description of experiment [10]: qHTS of pediatric cancer cell lines to identify multiple opportunities for drug repurposing: Primary screen for BT-37 cells (AID 1347094).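 For activity change, negative = cytotoxic: series mostly up to about 57 µM; plate controls were DMSO for no effect and bortezomib for full effect.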 Note: potency is the fitted concentration of half-maximal effect. In outline: as §1

Among the data in PubChem BioAssay (NCATS) are Potency and activity change, negative = cytotoxic values, retold here.

Each structure is given as a SMILES string. Results filed as inconclusive are left out. A number with no mark means an inactive call. Active and inactive are the calls of the source. Calls come from the whole dose curve; as a rule, active = well fitted curve in the direction sought with a large enough effect; inconclusive = small, poorly fitted or top-dose-only effect, or another doubt; inactive = no such curve, though single readings can be large; an effect the other way counts as inactive or inconclusive.

As for `O=C1O[C@H](CO)[C@@H](O)[C@H](O)[C@H]1O`, the Potency entry in experiment [1], in experiment [2], in experiment [3], in experiment [4], in experiment [5] and in [6] was “inactive” each time. Moreover, the Potency result in experiment [7], in experiment [8] and in [9] was “inactive” in each case.
As to `C[C@]12CC[C@@H]3c4ccc(O)cc4CC[C@H]3[C@@H]1CC[C@@H]2OC(=O)CCC1CCCC1`, the Potency result in experiment [1], in experiment [2], in experiment [6] and in experiment [7] was “inactive” in each case.
Regarding `O=C1NC(=O)[C@@]2(CCOc3ccc(F)cc32)N1`, the Potency result in experiment [1], in experiment [2], in experiment [3], in experiment [4], in experiment [6] and in [7] was “inactive” in each case. For the same compound, the Potency result in [8] and in experiment [9] was “inactive” each time.
On to `Cc1ncc(COP(=O)(O)O)c(C=O)c1O`, for which the Potency result in [1], in experiment [2], in [3], in [4], in [5] and in experiment [6] was “inactive” throughout. Moreover, the Potency result in experiment [7], in [8] and in experiment [9] was “inactive” in each case.
Regarding `CCN(CC)C(C)CN1c2ccccc2Sc2ccccc21` (centres undefined), the Potency entry in experiment [1], in [2], in [3], in experiment [4], in experiment [5] and in experiment [7] was “inactive” each time. The Potency entry in experiment [8] and in experiment [9] was “inactive” throughout.
On to `CCN(CC)CCCC(C)Nc1c2ccc(Cl)cc2nc2ccc(OC)cc12` (centres undefined), for which the Potency in [1] is 21.1 µM (active); in experiment [10], 27.6 µM (active); in experiment [3], 15 µM (active); in [6] it was 5.45 µM (active).
As to `CCN(CC)CCOC(=O)C1(C2CCCCC2)CCCCC1`, the Potency entry in experiment [1], in [4], in [7] and in experiment [8] was “inactive” in each case.
As to `Cc1ccc2nc(N)[nH]c(=O)c2c1Sc1ccncc1`, the Potency in experiment [2] is 944 nM (active). In addition, the Potency entry in experiment [4], in experiment [6] and in experiment [7] was “inactive” throughout.
Turning to `CNCCC(Oc1ccc(C(F)(F)F)cc1)c1ccccc1` (centres undefined), the Potency entry in experiment [3], in [4] and in experiment [8] was “inactive” throughout.
In the case of `CN(C)CCC=C1c2ccccc2CCc2ccccc21`, in experiment [7], the Potency entry was “inactive”.
As to `CNCCCC1c2ccccc2C=Cc2ccccc21`, the Potency in [2] was 11900 nM (active). The Potency entry in experiment [3] and in [7] was “inactive” in each case.
With `CC(O)COc1ccccc1` (centres undefined), the Potency entry in [1], in experiment [3], in experiment [4], in experiment [6], in experiment [8] and in experiment [9] was “inactive” throughout.
`O=C(O)CN1C(=O)c2cccc3cccc(c23)C1=O`: the Potency entry in experiment [2], in [3], in experiment [4], in experiment [6], in experiment [7] and in [8] was “inactive” throughout. Moreover, the Potency in experiment [9] is 1 nM (active).
For `O=C1OC(OC(=O)c2cccnc2Nc2cccc(C(F)(F)F)c2)c2ccccc21` (centres undefined), the Potency result in experiment [10], in experiment [3], in experiment [4], in [5], in [6] and in [7] was “inactive” in each case. Moreover, the Potency result in experiment [8] and in experiment [9] was “inactive” each time.
For `CC[C@H]1CN2CCc3cc(OC)c(OC)cc3[C@@H]2C[C@@H]1C[C@H]1NCCc2cc(OC)c(OC)cc21`, the Potency in experiment [2] was 211 nM (active); in experiment [3], 0.75 µM (active); in experiment [4], 1.33 µM (active); in [5], 0.376 µM (active); in experiment [6], 0.433 µM (active); in [8], 0.335 µM (active). In addition, the Potency in experiment [9] is 347 nM (active).
Regarding `c1ccc2c(CC3=NCCN3)cccc2c1`, the Potency entry in experiment [1], in experiment [10], in [3], in experiment [6], in [7] and in experiment [8] was “inactive” in each case.
Consider `CC(=O)c1ccc2c(c1)N(CCCN(C)C)c1ccccc1S2`, for which the Potency result in experiment [2], in [10], in experiment [3], in experiment [4], in experiment [5] and in [7] was “inactive” each time. In addition, the Potency entry in experiment [8] and in experiment [9] was “inactive” each time.
Regarding `C[C@](N)(Cc1ccc(O)cc1)C(=O)O`, in experiment [2], the Potency was 1 nM (active). Also, the activity change, negative = cytotoxic in [10] was 0.899% [at 6.03 µM]; in experiment [3], 16.2% [at 4.84 µM]; in [4], 7.56% [at 4.84 µM]; in experiment [5] it was -22.2% [at 4.84 µM]; in experiment [6] it was -0.998% [at 6 µM]; in experiment [8], -5.33% [at 4.84 µM]. Further, the activity change, negative = cytotoxic in [9] is 0.753% [at 6.03 µM].
With `CCCCOC(=O)c1ccc(O)cc1`, the Potency result in experiment [2], in [10], in experiment [3], in experiment [4], in experiment [6] and in [7] was “inactive” throughout. For the same compound, the Potency entry in experiment [8] was “inactive”.
With `CCCCN(CCCC)CC(O)c1cc(Cl)cc2c1-c1ccc(Cl)cc1/C2=C/c1ccc(Cl)cc1` (centres undefined), the Potency result in experiment [2], in [3], in experiment [4], in [6] and in experiment [7] was “inactive” in each case.
Take `OCCN1CCN(CCCN2c3ccccc3Sc3ccc(Cl)cc32)CC1`: the Potency in [1] is 21.1 µM (active); in experiment [5] it was 11.9 µM (active); in [6] it was 8.64 µM (active); in experiment [8] it was 23.7 µM (active). Also, in [4], the Potency result is “inactive”.
On to `OCc1cc(C(O)CNCCCCCCOCCCCc2ccccc2)ccc1O` (centres undefined), for which, in experiment [1], the Potency was 21.1 µM (active). For the same compound, the Potency entry in experiment [4], in [5], in experiment [7] and in experiment [8] was “inactive” each time.
